Test results published in PubChem BioAssay.
The source made the active and inactive calls.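 Rule for the calls, unless noted: active = superoxide response below 65% of plate, a cut near 3 SD across the whole screen; inactive = the rest.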

What was measured:
[1] = inhibitors of CD8+ T cell-vesicle binding, pilot screen, LFA-1/ICAM-1 modulator project, MLPCN validation set, flow cytometry (AID 2523;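 active = response below a set limit, under 55% cells CD8-positive and vesicle-bound, and CD8 cells' 90th-percentile brightness under 279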;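 for vesicle binding response: mean PE anti-B7-1 fluorescence of CD8+ cells relative to row control; 100% = QL9-loaded vesicles with DMSO vehicle in the same plate row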); settings: 2C mouse CD8+ T cells, at 7 µM, stronger effect = lower value; double positive events: measured here: CD8+/vesicle+ event percentage
[2] = target: Integrin beta-1 (Homo sapiens) + Integrin alpha-4 (Homo sapiens) (UniProt P13612+P05556); assay: inhibition of HUTS-21 binding to VLA-4, pilot screen, VLA-4 allosteric modulator project, U937 cells, HUTS-21 mAb, flow cytometry, validation set (AID 2674;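 active = inhibition above 50%, about 3 SD of the validation set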;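 note: antibody binding induced by the VLA-4 ligand LDV present at three times its Kd; 0% = LDV ligand with antibody and no compound and 100% = antibody without LDV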); settings: HUTS-21 LIBS mAb binding, at 6.7 µM, stronger effect = higher value, binding induced by LDV ligand
[3] = superoxide lowering in aged yeast cells, pilot screen, validation compound set (AID 2706);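 note: yeast exposed to compound for one week at 30 degrees C before staining; 100% = mean of all compound wells on the same plate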; settings: S. cerevisiae aging, superoxide DHE fluorescence; at 10 µM, stronger effect = lower value
[4] = target: Beta-adrenergic receptor kinase 1 (Homo sapiens) (UniProt P25098); assay: GRK2 binders displacing RNA aptamer, biochemical, validation, human GRK2, bead flow cytometry (AID 488806;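 active = aptamer binding inhibition above 30%, about 3 SD of noise from non-fluorescent compounds; inactive = inhibition at or below 30%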); settings: bead-bound GRK2, FAM-aptamer displacement, at 10 µM, stronger effect = higher value
[5] = target: Beta-2 adrenergic receptor (Homo sapiens) (UniProt P07550); assay: beta2AR agonists driving receptor internalization, pilot screen, cell-based, FAP fluorogen, flow cytometry, validation set (AID 504459;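 active = percent response above 42, roughly 3 SD of non-fluorescent test compounds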;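 note: agonist-driven loss of surface beta2AR via internalization measured by FAP dye flow cytometry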); settings: Am2.2-beta2AR cells, FAP surface receptor flow cytometry; at 10 µM; stronger effect = higher value
[6] = target: AP-2 complex subunit beta (Homo sapiens) (UniProt P63010); assay: inhibitors of arrestin peptide binding to AP2, pilot screen, biochemical, validation set, GST-AP2 beads, flow cytometry (AID 504541;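 active = inhibition above 54%, about 3 SD of non-fluorescent compounds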;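 note: AP2 carries R879A mutation and is captured from E. coli lysate; bead-bound FITC arrestin peptide fluorescence measuring arrestin peptide binding to AP2; 0% = DMSO wells and 100% = excess unlabeled arrestin peptide control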); settings: FITC arrestin peptide, at 10 µM, stronger effect = higher value, AP2 beta2 appendage fragment, R879A mutant
[7] = yeast V-ATPase proton transport modulators, S. cerevisiae, pHLuorin, HTS validation (AID 504600; in the data active = response above about 15%;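 note: plate controls were DMSO for no effect and reference compound for full effect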); settings: S. cerevisiae pHLuorin cytosolic pH, at 10 µM, stronger effect = higher value
[8] = system: anti-desmoglein-3 scFv antibody binding to human DSG3; assay: inhibitors of anti-DSG3 scFv binding to DSG3, pilot screen, biochemical, validation compound set, bead-based, flow cytometry (AID 588368;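 active = binding below the plate cutoff, the plate median minus 3 SD, with a reading above zero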;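 note: signal is the median channel fluorescence of bead-bound GFP antibody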); settings: Protein G beads, DSG3-Fc, scFv-GFP binding, at 10 µM, stronger effect = lower value
[9] = inhibitors of fungal efflux pumps CDR1, CDR2, MDR1, pilot screen, validation compound set, multiplex, phenotypic (AID 588506;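 active = efflux inhibition above 0.42, the validation set average plus 4 SD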;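 note: Nile Red retained in cells so higher fluorescence means more efflux inhibition; 0 = negative control wells and 1 = enniatin B 25 µM full block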); settings: S. cerevisiae pump-expressing triplex, Nile Red efflux flow cytometry; at 10 µM; stronger effect = higher value; the pumps come from Candida albicans
[10] = target: ATP-binding cassette sub-family B member 6 (Homo sapiens) (UniProt Q9NP58); assay: ABCB6 transporter inhibitors, pilot screen, K562-ABCB6 cells, flow cytometry, validation set (AID 588550;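 active = inhibition above the screen-wide mean plus 3 SD, about 51%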;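 note: 0% = DMSO wells and 100% = benzethonium chloride 70 µM positive control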); settings: K562-ABCB6 porphyrin accumulation, 1 h, at 10 µM, stronger effect = higher value
[11] = promoters of myeloid differentiation in arrested cells, primary screen, cell-based, GFP/MAC1 double positive, flow cytometry, validation set (AID 588685;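 active = differentiation response of at least 50%, scaled between solvent and reference control, from cells with both markers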;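 note: compound exposure lasts four days before antibody staining and flow analysis; 0% = DMSO wells and 100% = 5 µM fulvestrant positive control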); settings: ER-HoxA9 marrow cells, stronger effect = higher value, normalized: vehicle 0, fulvestrant 100

Chain of Beta-2 adrenergic receptor (Homo sapiens) (P07550 whole entry, looked up): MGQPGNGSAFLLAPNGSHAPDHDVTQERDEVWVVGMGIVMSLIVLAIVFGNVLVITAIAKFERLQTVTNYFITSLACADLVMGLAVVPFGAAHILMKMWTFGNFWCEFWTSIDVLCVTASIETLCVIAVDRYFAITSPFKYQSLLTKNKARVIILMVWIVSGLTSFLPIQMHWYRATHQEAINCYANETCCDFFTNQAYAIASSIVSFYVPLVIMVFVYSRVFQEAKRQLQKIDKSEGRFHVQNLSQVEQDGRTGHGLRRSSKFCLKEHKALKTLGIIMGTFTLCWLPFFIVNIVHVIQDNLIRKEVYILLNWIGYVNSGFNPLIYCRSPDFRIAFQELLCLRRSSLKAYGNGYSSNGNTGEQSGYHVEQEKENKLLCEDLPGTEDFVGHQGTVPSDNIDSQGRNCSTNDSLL
Chain of Integrin beta-1 (Homo sapiens) + Integrin alpha-4 (Homo sapiens) (P05556 whole entry, looked up): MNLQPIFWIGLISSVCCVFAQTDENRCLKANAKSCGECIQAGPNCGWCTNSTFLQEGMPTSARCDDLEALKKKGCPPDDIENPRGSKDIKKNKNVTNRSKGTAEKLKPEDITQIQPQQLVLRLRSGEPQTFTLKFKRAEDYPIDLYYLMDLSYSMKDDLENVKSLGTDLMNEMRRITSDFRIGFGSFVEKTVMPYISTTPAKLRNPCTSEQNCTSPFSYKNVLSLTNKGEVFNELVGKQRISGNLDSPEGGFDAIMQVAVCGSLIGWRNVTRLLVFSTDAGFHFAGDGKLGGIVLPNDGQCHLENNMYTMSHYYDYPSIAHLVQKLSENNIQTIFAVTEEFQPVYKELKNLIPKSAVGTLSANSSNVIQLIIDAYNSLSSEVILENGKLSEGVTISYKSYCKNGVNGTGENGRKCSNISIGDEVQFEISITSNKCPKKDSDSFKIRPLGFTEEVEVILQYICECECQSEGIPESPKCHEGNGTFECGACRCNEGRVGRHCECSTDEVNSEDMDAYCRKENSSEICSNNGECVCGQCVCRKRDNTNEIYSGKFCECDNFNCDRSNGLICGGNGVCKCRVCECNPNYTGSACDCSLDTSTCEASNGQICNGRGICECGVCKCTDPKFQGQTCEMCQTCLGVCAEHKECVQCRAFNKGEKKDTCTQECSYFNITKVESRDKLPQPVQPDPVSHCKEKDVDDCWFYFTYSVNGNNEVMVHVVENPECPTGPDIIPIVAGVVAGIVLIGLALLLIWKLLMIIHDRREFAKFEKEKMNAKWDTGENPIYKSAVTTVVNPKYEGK
Chain of Integrin beta-1 (Homo sapiens) + Integrin alpha-4 (Homo sapiens) (P13612 whole entry, looked up): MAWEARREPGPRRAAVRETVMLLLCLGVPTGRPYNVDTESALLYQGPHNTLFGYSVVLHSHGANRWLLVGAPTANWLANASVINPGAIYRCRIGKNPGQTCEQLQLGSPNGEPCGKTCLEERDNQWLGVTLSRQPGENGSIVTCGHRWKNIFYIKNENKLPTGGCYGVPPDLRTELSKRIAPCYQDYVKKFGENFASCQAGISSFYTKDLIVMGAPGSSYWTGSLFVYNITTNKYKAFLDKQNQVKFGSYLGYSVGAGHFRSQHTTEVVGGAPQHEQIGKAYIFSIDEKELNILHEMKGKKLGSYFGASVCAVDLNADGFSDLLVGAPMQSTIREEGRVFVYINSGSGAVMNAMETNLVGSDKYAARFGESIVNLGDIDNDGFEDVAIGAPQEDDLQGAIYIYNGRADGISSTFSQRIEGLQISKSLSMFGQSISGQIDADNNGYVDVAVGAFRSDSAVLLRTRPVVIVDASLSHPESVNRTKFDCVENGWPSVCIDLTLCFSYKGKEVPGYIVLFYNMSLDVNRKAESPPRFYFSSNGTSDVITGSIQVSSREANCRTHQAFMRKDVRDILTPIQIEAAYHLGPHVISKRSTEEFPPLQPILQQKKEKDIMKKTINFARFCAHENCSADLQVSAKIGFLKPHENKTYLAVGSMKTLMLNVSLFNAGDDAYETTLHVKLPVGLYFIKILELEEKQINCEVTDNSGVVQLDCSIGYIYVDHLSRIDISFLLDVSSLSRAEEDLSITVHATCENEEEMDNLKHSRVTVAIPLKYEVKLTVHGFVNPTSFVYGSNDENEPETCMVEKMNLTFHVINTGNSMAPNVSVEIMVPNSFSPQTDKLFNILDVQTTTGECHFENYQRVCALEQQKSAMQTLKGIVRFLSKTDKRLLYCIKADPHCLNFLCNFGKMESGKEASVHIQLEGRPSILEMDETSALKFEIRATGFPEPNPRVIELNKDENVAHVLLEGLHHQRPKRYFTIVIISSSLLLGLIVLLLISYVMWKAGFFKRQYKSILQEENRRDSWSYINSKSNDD
Chain of AP-2 complex subunit beta (Homo sapiens) (P63010 whole entry, looked up, the tested form may be a part, one chain of several): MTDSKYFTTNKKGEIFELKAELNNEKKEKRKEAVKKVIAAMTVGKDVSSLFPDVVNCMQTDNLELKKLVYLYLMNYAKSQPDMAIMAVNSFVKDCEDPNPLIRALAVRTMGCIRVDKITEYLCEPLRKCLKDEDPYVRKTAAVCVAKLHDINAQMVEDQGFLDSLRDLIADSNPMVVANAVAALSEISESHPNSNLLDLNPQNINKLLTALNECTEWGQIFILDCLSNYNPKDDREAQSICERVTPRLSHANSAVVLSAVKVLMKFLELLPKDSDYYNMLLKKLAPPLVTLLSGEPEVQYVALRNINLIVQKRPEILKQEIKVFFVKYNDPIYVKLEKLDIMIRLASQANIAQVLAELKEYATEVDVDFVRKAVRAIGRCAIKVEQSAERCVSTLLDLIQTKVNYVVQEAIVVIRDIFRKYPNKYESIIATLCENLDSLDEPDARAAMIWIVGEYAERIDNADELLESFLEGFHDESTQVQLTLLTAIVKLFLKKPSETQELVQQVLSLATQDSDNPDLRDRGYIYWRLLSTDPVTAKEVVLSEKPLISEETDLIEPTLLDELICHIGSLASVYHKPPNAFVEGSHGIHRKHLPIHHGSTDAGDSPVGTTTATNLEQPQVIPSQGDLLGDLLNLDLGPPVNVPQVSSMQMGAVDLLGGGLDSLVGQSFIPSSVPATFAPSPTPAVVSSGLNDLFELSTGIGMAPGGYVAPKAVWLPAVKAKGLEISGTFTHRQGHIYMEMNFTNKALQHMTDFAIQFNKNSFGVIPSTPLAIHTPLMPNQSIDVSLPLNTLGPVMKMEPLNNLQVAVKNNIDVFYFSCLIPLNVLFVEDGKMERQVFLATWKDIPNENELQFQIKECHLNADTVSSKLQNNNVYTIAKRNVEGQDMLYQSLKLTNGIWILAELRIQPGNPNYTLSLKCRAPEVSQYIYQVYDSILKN
Chain of ATP-binding cassette sub-family B member 6 (Homo sapiens) (Q9NP58 whole entry, looked up): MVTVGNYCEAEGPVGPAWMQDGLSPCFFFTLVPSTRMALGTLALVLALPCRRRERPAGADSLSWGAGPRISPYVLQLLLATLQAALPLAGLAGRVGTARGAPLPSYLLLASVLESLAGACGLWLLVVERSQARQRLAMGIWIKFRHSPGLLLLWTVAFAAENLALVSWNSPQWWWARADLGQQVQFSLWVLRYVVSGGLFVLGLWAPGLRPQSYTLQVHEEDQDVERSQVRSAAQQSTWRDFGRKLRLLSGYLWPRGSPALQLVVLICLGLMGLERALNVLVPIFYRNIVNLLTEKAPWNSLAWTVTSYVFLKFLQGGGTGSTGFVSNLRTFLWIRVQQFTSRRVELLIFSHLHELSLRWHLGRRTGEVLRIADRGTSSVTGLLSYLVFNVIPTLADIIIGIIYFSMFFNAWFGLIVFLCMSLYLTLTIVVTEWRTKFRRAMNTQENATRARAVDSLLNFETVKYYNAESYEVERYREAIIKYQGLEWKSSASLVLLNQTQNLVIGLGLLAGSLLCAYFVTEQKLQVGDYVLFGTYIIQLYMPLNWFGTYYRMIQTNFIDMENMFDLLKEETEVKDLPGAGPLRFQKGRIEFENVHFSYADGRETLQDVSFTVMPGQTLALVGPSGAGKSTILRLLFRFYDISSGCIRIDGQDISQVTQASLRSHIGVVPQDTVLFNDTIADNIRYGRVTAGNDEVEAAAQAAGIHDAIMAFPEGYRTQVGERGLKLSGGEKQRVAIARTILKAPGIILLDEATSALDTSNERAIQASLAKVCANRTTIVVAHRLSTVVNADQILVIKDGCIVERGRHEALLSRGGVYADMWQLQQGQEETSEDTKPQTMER
Chain of Beta-adrenergic receptor kinase 1 (Homo sapiens) (P25098 whole entry, looked up): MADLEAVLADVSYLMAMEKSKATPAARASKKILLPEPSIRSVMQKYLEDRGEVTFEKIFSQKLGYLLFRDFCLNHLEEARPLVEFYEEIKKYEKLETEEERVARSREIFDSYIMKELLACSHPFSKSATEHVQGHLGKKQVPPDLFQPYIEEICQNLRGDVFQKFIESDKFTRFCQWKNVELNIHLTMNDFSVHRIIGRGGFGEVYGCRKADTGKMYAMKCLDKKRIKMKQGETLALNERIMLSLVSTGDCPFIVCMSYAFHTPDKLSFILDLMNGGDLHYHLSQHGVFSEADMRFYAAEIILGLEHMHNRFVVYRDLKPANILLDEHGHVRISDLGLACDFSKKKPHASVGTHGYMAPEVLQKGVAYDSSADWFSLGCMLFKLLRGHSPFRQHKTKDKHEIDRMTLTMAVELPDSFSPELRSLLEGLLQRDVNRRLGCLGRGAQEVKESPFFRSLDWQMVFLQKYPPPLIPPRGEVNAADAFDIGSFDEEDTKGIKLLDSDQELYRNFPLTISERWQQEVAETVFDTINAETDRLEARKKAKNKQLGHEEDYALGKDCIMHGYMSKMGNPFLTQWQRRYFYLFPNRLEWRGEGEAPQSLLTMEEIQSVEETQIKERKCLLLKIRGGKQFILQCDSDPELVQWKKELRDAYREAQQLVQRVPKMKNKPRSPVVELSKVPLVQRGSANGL

| SMILES | double positive events [1] | vesicle binding response [1] | inhibition [2] | superoxide response (% of plate) [3] | aptamer binding inhibition [4] | response [5] | inhibition [6] | response [7] | binding (% of control) [8] | efflux inhibition (fraction of control) [9] | inhibition [10] | differentiation response [11] |
| --- | --- | --- | --- | --- | --- | --- | --- | --- | --- | --- | --- | --- |
| COc1ccc(CCCC(=O)O)c(C)c1 | 63.8% | 282% (inactive) | -9.06% (inactive) | 92.3% (inactive) | -1% (inactive) | 1.17% (inactive) | 5.62% (inactive) | -1.31% (inactive) | 111% (inactive) | -0.2 (inactive) | 17% (inactive) | 0% (inactive) |
| COC(=O)c1cc(C(=O)NCCC(C)C)cc([N+](=O)[O-])c1 | 57.8% | 229% (inactive) | 2.3% (inactive) | 112% (inactive) | 4% (inactive) | 7.63% (inactive) | -12% (inactive) | 2.1% (inactive) | 94.5% (inactive) | -0.13 (inactive) | 3% (inactive) | -15.2% (inactive) |
| O=C(Nc1c(C(=O)O)[nH]c2ccccc12)NC1CCCCC1 | 60.3% | 190% (inactive) | -17.3% (inactive) | 102% (inactive) | 4% (inactive) | -18.9% (inactive) | 3.04% (inactive) | 5.33% (inactive) | 101% (inactive) | -0.13 (inactive) | -3% (inactive) | -4% (inactive) |
| Cc1c(OCC(=O)NC(Cc2c[nH]c3ccc(O)cc23)C(=O)O)ccc2c3c(c(=O)oc12)CCC3 (stereo unspecified) | 51.4% | 218% (inactive) | 6.29% (inactive) | 87.9% (inactive) | 3% (inactive) |  | 3.65% (inactive) | 6.27% (inactive) | 101% (inactive) | -0.5 (inactive) | 11% (inactive) | -22.8% (inactive) |
| O=c1cc(Cn2ccnc2)c2cc3c(cc2o1)CCC3 | 57.6% | 143% (inactive) | -11.3% (inactive) | 99.2% (inactive) | -2% (inactive) | -7.31% (inactive) | 8.12% (inactive) | -1.72% (inactive) | 105% (inactive) | 0.08 (inactive) | 2% (inactive) | 48.8% (inactive) |
| CCNCCC(CCC(C)C)c1ccc2c(c1)OCO2 (stereo unspecified) | 54.2% | 233% (inactive) | 9.09% (inactive) | 103% (inactive) | -1% (inactive) |  | -9.39% (inactive) | -1.01% (inactive) | 96.9% (inactive) | -0.16 (inactive) | -3% (inactive) | 9.49% (inactive) |
| Cn1c2[n+](c3ccc(Cl)cc3c1=O)Cc1ccccc1-2 | 69% | 278% (inactive) | -13% (inactive) | 97.2% (inactive) | 1% (inactive) | -8.51% (inactive) | 1.06% (inactive) | 7.46% (inactive) | 107% (inactive) | 0.21 (inactive) | 10% (inactive) | 20.6% (inactive) |
| COc1ccccc1C(CC(=O)Nc1ccccc1C)c1ccc(OC(C)C)cc1 (stereo unspecified) | 63.5% | 263% (inactive) | 9.95% (inactive) | 92.7% (inactive) | 4% (inactive) | -15% (inactive) | -4.43% (inactive) | -5.65% (inactive) | 105% (inactive) | 0.54 (active) | 0% (inactive) | -1.05% (inactive) |
| COc1cc(C(=O)OCCCN(C)C)cc(OC)c1OC | 60.1% | 180% (inactive) | 21.9% (inactive) | 93.6% (inactive) | -2% (inactive) | -28.8% (inactive) | 4.79% (inactive) | 1.07% (inactive) | 108% (inactive) | -0.09 (inactive) | -1% (inactive) | -4.99% (inactive) |
| COc1cc2c3c(c1)C1(C(=O)N3C(C)(C)C=C2C)C(C#N)=C(N)Oc2cc(C)oc(=O)c21 (stereo unspecified) | 60.1% | 172% (inactive) | 2.3% (inactive) | 96.8% (inactive) | -1% (inactive) | -71.3% (inactive) | -6.4% (inactive) | -0.54% (inactive) | 110% (inactive) | 0.4 (inactive) | 5% (inactive) | 79.2% (active) |
| COc1ccccc1C1(CC(=O)N2CCCCC2)CCOC(C(C)C)C1 (stereo unspecified) | 60.3% | 205% (inactive) | 6.4% (inactive) | 97.5% (inactive) | 0% (inactive) | 8.83% (inactive) | -7.8% (inactive) | 2.05% (inactive) | 105% (inactive) | 0.33 (inactive) | 6% (inactive) | 23.2% (inactive) |
| CCCCC[C@H](O)/C=C/[C@@H]1[C@@H](CCCCCCC(=O)O)[C@@H](O)C[C@H]1O | 55.5% | 114% (inactive) | 5.36% (inactive) | 104% (inactive) | 2% (inactive) |  | -0.39% (inactive) | 1.43% (inactive) | 99.8% (inactive) | 0.29 (inactive) | 9% (inactive) | -26% (inactive) |
| CSc1ccc2c(c1)N(CCC1CCCCN1C)c1ccccc1S2 (stereo unspecified) | 66.7% | 166% (inactive) | 27.1% (inactive) | 88.6% (inactive) | -7% (inactive) | 60.7% (active) | 0.21% (inactive) | -0.24% (inactive) | 106% (inactive) | -0.145 (inactive) |  | 11.5% (inactive) |
| Cn1c(=O)[nH]c(=O)c2c1nc(Br)n2CCCO | 64.5% | 261% (inactive) | 6.29% (inactive) | 90.2% (inactive) | 0% (inactive) |  | 7.12% (inactive) | 0.07% (inactive) | 109% (inactive) | -0.01 (inactive) | 8% (inactive) | -24.4% (inactive) |
| Cc1ncc(C(=O)O)c(C(=O)O)c1N | 52.2% | 184% (inactive) | 4.42% (inactive) | 110% (inactive) | 2% (inactive) |  | -2.62% (inactive) | -3.73% (inactive) | 100% (inactive) | -0.09 (inactive) | 8% (inactive) | -14.7% (inactive) |
| COc1ccc2[nH]c(C)c(CN3CCC(C)CC3)c(=O)c2c1 | 50.2% | 154% (inactive) | -14.2% (inactive) | 100% (inactive) | 2% (inactive) |  | -1.75% (inactive) | 4.29% (inactive) | 98.5% (inactive) | 0.1 (inactive) | 2% (inactive) | -5.05% (inactive) |
| COc1c2occc2c(OC)c2c(=O)cc(C)oc12 | 48.6% | 176% (inactive) | 8.15% (inactive) | 108% (inactive) | 1% (inactive) |  | -4.24% (inactive) | 3.33% (inactive) | 102% (inactive) | 0.1 (inactive) | 5% (inactive) | 33.7% (inactive) |
| COc1ccc(C2CNC(=O)C2)cc1OC1CCCC1 (stereo unspecified) | 53.3% | 151% (inactive) | -8.64% (inactive) | 104% (inactive) | -6% (inactive) |  | 23.8% (inactive) | -25.8% (inactive) | 105% (inactive) | -0.12 (inactive) | 7% (inactive) | -3.43% (inactive) |
| N=c1ccn(CC(=O)NC(N)=O)c2ccccc12 | 55.8% | 241% (inactive) | 12.8% (inactive) | 99.5% (inactive) | 4% (inactive) |  | 8.55% (inactive) | 14.2% (inactive) | 95.7% (inactive) | -0.09 (inactive) | -15% (inactive) | -3.43% (inactive) |
| CC(C)OC(=O)C(C)(C)Oc1ccc(C(=O)c2ccc(Cl)cc2)cc1 | 54.1% | 223% (inactive) | 12.8% (inactive) | 106% (inactive) | -1% (inactive) |  | -5.48% (inactive) | 0.98% (inactive) | 103% (inactive) | -0.09 (inactive) | 7% (inactive) | -13.1% (inactive) |
| CC(=Nc1ccccc1)C1=C(O)CCCC1=O | 61.6% | 312% (inactive) | 13.8% (inactive) | 104% (inactive) | 1% (inactive) |  | -9.14% (inactive) | 8.27% (inactive) | 97.7% (inactive) | -0.24 (inactive) | 0% (inactive) | -21.2% (inactive) |
| COc1ccc(C(=O)/C=C/c2cc(C(=O)O)cc3c2OCOC3)c(O)c1 | 54.5% | 202% (inactive) | -3.97% (inactive) | 99.9% (inactive) | 6% (inactive) |  | -2.5% (inactive) | -6.09% (inactive) | 95.7% (inactive) | -0.43 (inactive) | 0% (inactive) | -1.82% (inactive) |
| Cc1cc(=O)oc(C)c1C(=O)NCCC(C)C | 53.1% | 150% (inactive) | -1.17% (inactive) | 87.3% (inactive) | 0% (inactive) |  | -9.02% (inactive) | 7.71% (inactive) | 102% (inactive) | 0.37 (inactive) | 15% (inactive) | 32.1% (inactive) |
| O=Cc1ccc(N2CCCCC2)cc1 | 54.6% | 201% (inactive) | 10.9% (inactive) | 106% (inactive) | 3% (inactive) |  | -10.3% (inactive) | 1.25% (inactive) | 101% (inactive) | -0.05 (inactive) | 4% (inactive) | -3.43% (inactive) |
| O=C(CCNNC(=O)c1ccncc1)NCc1ccccc1 | 66.8% | 184% (inactive) | 18.4% (inactive) | 101% (inactive) | -1% (inactive) |  | 26.4% (inactive) | 1.75% (inactive) | 99% (inactive) | 0.48 (active) | 5% (inactive) | -24.4% (inactive) |
| COC(=O)c1[nH]c2ccc(F)cc2c1NC(=O)C1=COCCO1 | 55.5% | 252% (inactive) | -3.04% (inactive) | 89.2% (inactive) | 1% (inactive) |  | 1.47% (inactive) | -2.26% (inactive) | 92.8% (inactive) | -0.01 (inactive) | 7% (inactive) | 45% (inactive) |
| CC12CCC(C(=O)Nc3ccccc3Br)(C/C1=N\O)C2(C)C (stereo unspecified) | 58.3% | 154% (inactive) | -6.77% (inactive) | 92.2% (inactive) | 3% (inactive) |  | -0.26% (inactive) | 2.28% (inactive) | 96% (inactive) | -0.12 (inactive) | 9% (inactive) | -9.89% (inactive) |
